GalR3 antag – GalR3 antagonists in HEK293 cells, primary screen, cell-based, fluorescence readout; Galanin receptor type 3 (Homo sapiens), O60755; 360,000 tested, 0.44% active; AID 651719, 2012; inhibition, % at 3 µM; HEK293 GalR3-CNG cAMP membrane potential fluorescence; galR3 body fused to GalR1 C-terminus;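 active = inhibition above the screen-wide average plus 3 SD, cut at about 13% in these data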;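 note: forskolin and galanin both at EC90 stimulate the cells; cAMP rise reported by CNG channel membrane potential dye signal; 0% = forskolin plus galanin with DMSO and 100% = forskolin alone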
NCOA3 inh – SRC3 coactivator transcriptional activity inhibitors, primary screen, cell-based, luminescence. HEK293 GAL4-SRC3 luciferase reporter. inhibition, % at 3.6 µM. 360,000 tested, 0.17% active;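 active = inhibition above a per-campaign cutoff, the mean of all compounds plus 3 SD, cut at about 60% in these data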;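 note: 0% = DMSO-treated cells and 100% = gossypol-treated cells at 36 µM; higher means less SRC3-driven luciferase light from the GAL4 reporter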
Target sequence (Q9Y6Q9 whole entry, looked up, the tested form may be a part): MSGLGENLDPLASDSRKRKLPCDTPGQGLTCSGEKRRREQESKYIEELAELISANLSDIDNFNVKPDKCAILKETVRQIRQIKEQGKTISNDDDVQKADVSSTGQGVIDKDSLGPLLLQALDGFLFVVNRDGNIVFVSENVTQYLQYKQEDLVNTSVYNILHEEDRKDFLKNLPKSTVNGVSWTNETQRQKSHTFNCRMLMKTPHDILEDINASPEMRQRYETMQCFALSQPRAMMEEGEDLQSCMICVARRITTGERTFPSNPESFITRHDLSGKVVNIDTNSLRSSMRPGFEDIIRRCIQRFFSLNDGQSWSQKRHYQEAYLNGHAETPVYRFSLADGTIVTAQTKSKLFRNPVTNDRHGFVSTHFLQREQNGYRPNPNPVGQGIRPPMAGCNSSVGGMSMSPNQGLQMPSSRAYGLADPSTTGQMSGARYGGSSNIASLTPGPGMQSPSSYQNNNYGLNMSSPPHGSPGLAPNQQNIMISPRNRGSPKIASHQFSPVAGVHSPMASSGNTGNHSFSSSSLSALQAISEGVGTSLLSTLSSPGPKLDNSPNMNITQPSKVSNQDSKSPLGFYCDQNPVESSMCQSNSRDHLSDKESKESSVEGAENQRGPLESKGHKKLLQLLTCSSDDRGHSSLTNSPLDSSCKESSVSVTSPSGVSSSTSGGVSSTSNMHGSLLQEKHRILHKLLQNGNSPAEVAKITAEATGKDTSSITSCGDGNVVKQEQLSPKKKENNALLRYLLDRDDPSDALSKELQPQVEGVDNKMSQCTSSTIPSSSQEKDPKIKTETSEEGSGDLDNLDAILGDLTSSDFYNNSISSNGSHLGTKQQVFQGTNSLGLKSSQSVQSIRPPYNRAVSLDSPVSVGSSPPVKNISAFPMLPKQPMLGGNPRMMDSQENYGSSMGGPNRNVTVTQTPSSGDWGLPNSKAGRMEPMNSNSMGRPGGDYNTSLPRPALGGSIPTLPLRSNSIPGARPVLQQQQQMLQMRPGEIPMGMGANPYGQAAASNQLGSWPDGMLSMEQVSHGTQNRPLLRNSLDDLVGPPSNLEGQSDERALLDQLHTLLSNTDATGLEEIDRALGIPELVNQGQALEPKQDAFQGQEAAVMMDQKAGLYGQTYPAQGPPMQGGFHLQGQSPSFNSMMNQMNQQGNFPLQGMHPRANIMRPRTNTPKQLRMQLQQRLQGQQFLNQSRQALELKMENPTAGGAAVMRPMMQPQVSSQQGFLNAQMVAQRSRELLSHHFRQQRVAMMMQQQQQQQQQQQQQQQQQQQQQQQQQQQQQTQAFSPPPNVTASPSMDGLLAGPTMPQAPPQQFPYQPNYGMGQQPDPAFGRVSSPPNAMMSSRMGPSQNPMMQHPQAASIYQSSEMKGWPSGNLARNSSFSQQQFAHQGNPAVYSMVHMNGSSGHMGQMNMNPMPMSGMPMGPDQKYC
NCOA2 inhibitor – inhibition of GAL4-SRC2 driven luciferase reporter, primary screen, SRC2 inhibitor project, cell-based, luminescence; inhibition, % at 9 µM; AID 651957, 2012; HEK293 GAL4-SRC2 luciferase reporter; Nuclear receptor coactivator 2 (Homo sapiens), Q15596; 370,000 tested, 0.17% active;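 active = inhibition above the mean inhibition of all tested compounds plus 3 SD, set per campaign, cut at about 52% in these data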;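 note: 0% = DMSO treated cells and 100% = cells given Gossypol at 36 µM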
NCOA1 inh – SRC1 coactivator transcriptional activity inhibitors, primary screen, cell-based, luminescence; inhibition, % at 3.6 µM; 360,000 tested, 0.12% active; HEK293 GAL4-SRC1 luciferase reporter;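 active = inhibition above the campaign mean plus 3 SD, with each screening campaign given its own cutoff, cut at about 60% in these data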;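 note: 0% = DMSO treated cells and 100% = gossypol at 36 µM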
COUP-TFII inh – NR2F2 transcriptional activity inhibitors, primary screen, cell-based, luciferase reporter, HEK293T, luminescence | inhibition, % at 8.6 µM | HEK293T NGFI-A luciferase reporter | COUP transcription factor 2 (Homo sapiens), P24468 | 370,000 tested, 0.7% active;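 active = inhibition above a per-plate cutoff, mean inhibition of test wells between control levels plus 3 SD, cut at about 38% in these data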;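 note: cells cotransfected with COUP-TFII expression vector driving the NGFI-A reporter; 0% = median of COUP-TF2 test wells and 100% = reporter-only cells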
LRH-1 inv ag – LRH-1 (NR5A2) inverse agonists, primary screen, cell-based, luminescence, HEK293T, StAR-luciferase reporter. LRH-1 transfected, 24 h. inhibition, % at 3.6 µM. 360,000 tested, 0.13% active;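 active = inhibition above the mean inhibition of all tested compounds plus 3 SD, cut at about 73% in these data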;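 note: 0% = DMSO wells and 100% = reporter-only cells lacking LRH-1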
GalR3 conf – GalR3 antagonist hit confirmation, cell-based, fluorescence, triplicate; 1,600 tested, 59% active; shares compounds with GalR3 antag; inhibition, % at 3 µM; HEK293 GalR3 CNG cAMP biosensor, membrane potential fluorescence; galR3 fused to GalR1 carboxy tail; challenged with forskolin and galanin at EC90;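 active = inhibition above the primary screen's cutoff, the mean inhibition of all screened compounds plus 3 SD, cut at about 13% in these data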;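 note: 0% = forskolin plus galanin and 100% = forskolin alone with DMSO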
HEK-CNG parental – nonspecific cAMP agonists in parental HEK-CNG cells, counter-screen for GalR3 antagonist project, cell-based, fluorescence, high throughput; HEK293-CNG parental cells, cAMP membrane potential fluorescence; normalised: DMSO wells 0%, forskolin wells 100%; AID 652268, 2013; 1,600 tested, 10% active; activation, % at 3 µM; shares compounds with GalR3 antag; in the data active = activation above about 1.3%
Starred values were filed as active, the others as inactive; . = not tested or not shown. The list is not random: actives were taken first. Their share in the collection is about 1.1%.

SMILES	GalR3 antag	NCOA3 inh	NCOA2 inhibitor	NCOA1 inh	COUP-TFII inh	LRH-1 inv ag	GalR3 conf	HEK-CNG parental
COc1ccc(OCC(=O)Nc2ccc(S(=O)(=O)N3CCOCC3)cc2)cc1	0.1	9.5	-2.3	0.8	6.0	6.9	.	.
CCOc1ccc(-c2[nH]nc3c2C(c2cccnc2)C(C#N)=C(N)O3)cc1 (stereo unspecified)	15.9*	13.2	-19.1	-5.3	-1.3	7.3	-1.4	0.3
COCCNC(=O)c1cnn2c(C(F)F)cc(-c3ccc(C)cc3)nc12	-2.2	16.2	8.3	2.9	2.9	13.2	.	.
CCc1[nH]nc2c1C(c1cccnc1)C(C#N)=C(N)O2 (stereo unspecified)	-1.4	7.1	9.6	3.2	-4.8	7.6	.	.
Cc1ccc(-n2c(SCC(=O)Nc3ccccc3-c3ccccc3)nnc2-c2ccccc2)cc1	.	.	-3.8	.	1.1	.	.	.
O=c1cc(-c2ccccc2)[nH]c2ccc(F)cc12	20.4*	-1.0	7.1	-36.8	-86.5	-6.0	5.4	1.1
CCc1ccc(NC(=O)c2n[nH]c(=O)c3ccccc23)cc1	14.7*	-43.5	-52.1	-107.8	-38.0	-40.0	3.6	0.2
CCOc1ccccc1OCC(=O)N/N=C(\C)Cc1ccc(OC)cc1	22.4*	9.8	27.7	-4.5	-48.3	20.5	-1.6	1.0
C=C(C)[C@@H]1CC=C(CN2CCC(N3CCC(C(=O)N4CCCC4)CC3)CC2)CC1	19.5*	17.4	-6.0	-4.4	32.7	2.0	2.8	4.4*
COc1ccc(OC[C@@H](O)CNC(=O)c2cccc3c2C(=O)c2ccc(Cl)cc2S3(=O)=O)cc1	78.1*	-2.6	-14.2	-2.6	-10.6	-4.3	58.0*	-0.4
CCCN1C(=O)c2[nH]nc(-c3cc(Cl)c(C)cc3O)c2C1c1ccc(O)c(OC)c1 (stereo unspecified)	20.5*	-20.9	-12.3	-27.3	-10.5	-11.3	3.7	0.1
O=C(CN(CCc1ccccc1)S(=O)(=O)c1ccc(Cl)cc1)N/N=C/c1ccc2c(c1)OCO2	13.2*	22.1	7.8	-18.5	-8.1	-13.5	-1.8	1.9*
O=C(Nc1ccc(F)cc1)OCc1cn(Cc2ccc(F)c(F)c2)nn1	.	.	7.9	.	-0.3	.	.	.
CCN(CC)S(=O)(=O)c1cccc(NC(=O)COC(=O)c2n[nH]c(=O)c3ccccc23)c1	14.9*	2.3	3.6	-1.7	-3.6	1.9	50.5*	-1.3
CC(=O)NCCC1CCN(c2nc3nonc3nc2N(C)Cc2ccccc2)CC1	19.6*	11.2	24.4	0.2	-1.6	2.3	0.0	0.3
CCS(=O)(=O)c1ccc(O)c(NC(=O)CCCC(=O)O)c1	-3.5	13.7	-5.4	-2.9	-0.3	9.9	.	.
CCc1nc2ccc(C(=O)Nc3ccc(OC)c(OC)c3)cn2c1N(CC)Cc1cccc(Br)c1	0.8	0.8	-20.6	-29.6	8.0	2.7	.	.
CC(=O)Nc1cccc(NC=C(C#N)C#N)c1	15.3*	18.9	-3.6	7.7	-7.0	3.1	-4.8	0.2
CCCNC(=O)C1(C)CCCN(C(=O)c2ccc3ccccc3c2)C1 (stereo unspecified)	-4.4	0.0	-5.9	-7.0	4.4	-9.4	.	.
C[C@H]1[C@@H](OC(=O)Nc2cc(Cl)ccc2Cl)CC[C@@]23CCCN2C(=O)CCC[C@@H]13	.	.	.	.	-0.1	.	.	.
CC(C)CNc1ncnc2c1ncn2[C@H]1CN(Cc2ccncc2)C[C@@H](CO)O1	-5.5	0.9	-4.0	6.3	10.8	-2.8	.	.
Cc1[nH]c(=O)c(C#N)cc1-c1csc(-c2ccccc2)n1	-5.0	-4.1	-21.3	-0.8	5.6	-6.0	.	.
COc1ccc(CNc2ncnc3c2[nH]c2cc(OC)c(OC)cc23)cc1	0.1	14.2	-12.0	-20.8	-24.9	-15.5	.	.
Cc1nn(-c2ccccc2)c2sc(C(=O)NCCc3ccccc3)cc12	.	.	-0.1	.	-18.4	.	.	.
Nc1ncnc2c1ncn2[C@@H]1O[C@H](CO)[C@@H](O)[C@H]1O	112.2*	8.6	-2.4	5.1	-16.9	12.3	-19.7	5.8*
SMILES	GalR3 antag	NCOA3 inh	NCOA2 inhibitor	NCOA1 inh	COUP-TFII inh	LRH-1 inv ag	GalR3 conf	HEK-CNG parental
COc1ccc(-n2nnnc2C(CCc2ccccc2)N2CCN(C/C=C/c3ccccc3)CC2)cc1 (stereo unspecified)	-6.6	17.9	19.7	-9.0	9.8	-31.8	.	.
CCCn1c(SCc2ccc(Cl)cc2)nc2c1c(=O)[nH]c(=O)n2C	14.2*	-14.3	-34.0	-22.3	-6.5	13.2	31.8*	1.3*
CN(Cc1ccccc1)CC(O)COc1ccc(CNCCc2cccnc2)cc1 (stereo unspecified)	6.5	21.6	-5.9	6.8	8.1	-5.8	.	.
CCCc1cc(=O)[nH]c(SCC(=O)c2c[nH]c3ccccc23)n1	-2.0	5.3	0.9	-12.6	-25.1	9.9	.	.
COc1ccc(NC(=O)N(C)C[C@H]2OCc3cnnn3CCCC(=O)N([C@H](C)CO)C[C@@H]2C)c(OC)c1	-1.5	.	16.1	.	3.0	.	.	.
COc1cc(C2Nc3ccc4ncccc4c3C3=C2C(=O)CCC3)cc(OC)c1O (stereo unspecified)	13.2*	2.7	-24.8	-22.3	-20.2	-3.7	6.2	-0.1
C/C(=N\OCc1nc2ccccc2c(=O)n1/N=C/c1cc(C)cc([N+](=O)[O-])c1O)c1ccccc1	67.3*	-7.0	4.7	-19.0	-29.3	-2.6	69.9*	-0.8
O=C(CSc1nccc(=O)[nH]1)Nc1cccc(S(=O)(=O)N2CCOCC2)c1	30.6*	13.1	11.3	-6.2	-1.8	-0.1	6.4	0.2
c1ccc(Nc2ncnc3sc4c(c23)CCC4)cc1	0.9	12.5	11.8	16.6	15.0	-1.6	.	.
O=C(CCc1nnc(Cc2ccc(-c3ccccc3)cc2)o1)NCCc1ccccn1	-2.9	1.3	4.8	-32.4	6.5	3.4	.	.
COC(=O)C1=C(C)N(Cc2ccc(C(F)(F)F)cc2)C(=NCc2ccccc2)NC1c1ccccc1 (stereo unspecified)	-5.6	.	4.7	.	8.4	.	.	.
CCN(C)C(=O)Oc1cccc([C@H](C)N(C)C)c1	.	.	4.1	.	-0.4	.	.	.
